One experiment addresses Albumin (Bos taurus) (UniProt P02769). As to the kind of experiment: bovine serum albumin binders on microarray, profiling panel, artefact control for SMM control protein annotation, biochemical, small-molecule microarray, Alexa647 label, 635/667 nm fluorescence (AID 1118).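 Further: score merges 667 nm emission intensity and signal-to-noise per printed compound spot.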 Particulars: BSA-A647 binding, fluorescence 635 nm, higher = more signal.
A short description of experiment [1]: small-molecule microarray binders of probe aXIP, primary screen, biochemical, NeuroSMM set, 635/667 nm fluorescence (AID 1119).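 Further: probe is the protein aXip251-270 applied at 1 µg/mL to compound-printed slides; binding of probe to printed compounds measured as 667 nm fluorescence plus signal to noise.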 The conditions noted are these: higher = more signal, called active from +8 up or from −8 down.
A short description of experiment [2]: small-molecule binders of probe aNOTCH3, primary screen, biochemical, small-molecule microarray, 635/667 nm fluorescence (AID 1120).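 Further: probe is a biotin-tagged antibody raised against NOTCH3 rather than NOTCH3 protein; score merges spot fluorescence near 667 nm with spot signal to noise.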 Particulars: higher = more signal.
The nature of experiment [3]: small-molecule binders of probe aNOTCH2, primary screen, biochemical, small-molecule microarray, 635/667 nm fluorescence (AID 1121).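 Further: score merges feature fluorescence read at 667 nm with its signal to noise.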 The conditions noted are these: higher = more signal.
The target in experiment [4] is Carbonic anhydrase 2 (Homo sapiens) (UniProt P00918). Put plainly: CAII small-molecule binders, profiling panel, biochemical, small-molecule microarray, Alexa647-labelled CAII (AID 1122). Particulars: CAII-A647 binding fluorescence, higher = more signal.
Experiment [5] is described as follows: COS7 lysate on small-molecule microarray, probe aHis, 635 nm (AID 1123).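 Further: z-score combines 667nm fluorescence intensity with signal-to-noise per printed compound spot.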 The conditions noted are these: COS7 cell lysate, fluorescence, higher = more signal.
A short description of experiment [6]: compound binding in COS7 lysate, probe aLAP1, primary screen, cell lysate, small-molecule microarray (AID 1124).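 Further: lysate comes from COS7 cells expressing LAP1 and is applied at 0.3 µg/mL; score merges spot fluorescence near 667 nm with signal-to-noise over triplicate slides.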 The conditions noted are these: probe aLAP1, fluorescence, higher = more signal.
A further experiment has as its system Sam68 (KHDRBS1). Put plainly: Sam68 small-molecule binders, primary screen, biochemical, small-molecule microarray, 635 nm fluorescence (AID 1125).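 Further: score merges 667 nm channel intensity with signal to noise over triplicate slides.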 The conditions noted are these: small-molecule microarray binding, higher = more signal.
Experiment [7] deals with Chordin-like protein 2 (CHRDL2). Put plainly: CHRDL2 small-molecule binders, primary screen, biochemical, small-molecule microarray, 635 nm fluorescence (AID 1126).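 Further: printed compound slides probed with Chrdl2 protein at 4 µg/mL for 1 h at 4 C; score merges 667 nm emission intensity with signal to noise over three replicate slides.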 Particulars: small-molecule microarray binding, fluorescence 635 nm; higher = more signal.
Experiment [8] deals with Concanavalin-A (Canavalia ensiformis) (UniProt P02866). Put plainly: ConA small-molecule binders, primary screen, artefact control for SMM control protein annotation, biochemical, small-molecule microarray, Alexa647 label, 635 nm (AID 1127).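 Further: z combines 667 nm emission intensity with signal-to-noise across three replicate slides.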 Particulars: ConA-A647 binding fluorescence, higher = more signal.

Structures are written as SMILES. Active and inactive are the calls of the source.

Albumin (Bos taurus), sequence (P02769 whole entry, looked up): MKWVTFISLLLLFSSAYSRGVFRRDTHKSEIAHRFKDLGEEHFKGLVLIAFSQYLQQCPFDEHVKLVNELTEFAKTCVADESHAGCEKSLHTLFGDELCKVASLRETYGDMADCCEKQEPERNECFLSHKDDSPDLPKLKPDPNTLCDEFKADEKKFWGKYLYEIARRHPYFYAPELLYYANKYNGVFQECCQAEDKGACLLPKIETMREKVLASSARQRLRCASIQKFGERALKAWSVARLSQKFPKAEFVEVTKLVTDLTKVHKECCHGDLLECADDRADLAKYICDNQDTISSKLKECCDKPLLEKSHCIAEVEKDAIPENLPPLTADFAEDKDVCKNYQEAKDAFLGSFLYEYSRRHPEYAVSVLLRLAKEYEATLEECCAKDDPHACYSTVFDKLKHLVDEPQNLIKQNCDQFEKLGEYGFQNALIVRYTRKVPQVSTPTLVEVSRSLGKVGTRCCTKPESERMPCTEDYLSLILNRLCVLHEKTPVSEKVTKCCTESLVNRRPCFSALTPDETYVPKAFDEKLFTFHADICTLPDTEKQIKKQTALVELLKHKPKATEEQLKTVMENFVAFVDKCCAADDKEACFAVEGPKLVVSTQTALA
Concanavalin-A (Canavalia ensiformis), sequence (P02866 whole entry, looked up): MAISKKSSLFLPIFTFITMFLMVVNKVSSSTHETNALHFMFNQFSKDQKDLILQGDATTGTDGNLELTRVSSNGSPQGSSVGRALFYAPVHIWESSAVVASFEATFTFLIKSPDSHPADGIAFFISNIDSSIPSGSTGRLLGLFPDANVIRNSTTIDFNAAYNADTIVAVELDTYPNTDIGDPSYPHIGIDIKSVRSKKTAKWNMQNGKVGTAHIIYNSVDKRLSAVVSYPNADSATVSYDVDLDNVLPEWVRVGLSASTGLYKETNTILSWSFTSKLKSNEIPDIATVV

On to `COc1c(C)cc(-c2cc3c(c(-c4ccccc4)n2)[Si](C(C)C)(C(C)C)O[C@H]3c2ccccc2)cc1C`, for which the composite z-score in the experiment with Albumin (Bos taurus) is -0.102; in [2], -0.0343; in [3], -0.154; in [4], -0.0516; in experiment [5] it was 0.0732; in experiment [6], -0.325. Besides, the composite z-score in the experiment with Sam68 (KHDRBS1) amounted to 0.111; in [7], 0.613; in [8], 0.124. Also, the composite Z-score in [1] was -0.322 (inactive).
With `C=CC[C@]1(C(=O)O)N=C(c2ccc(OCCCO)cc2)O[C@H]1c1ccccc1CN=[N+]=[N-]`, the composite z-score in the experiment with Albumin (Bos taurus) is 0.659; in [2] it was -0.0447; in [3], -0.157; in [4], 0.876; in experiment [5], 1.23; in [6] it was -0.201. Also, the composite z-score was -0.103 with Sam68 (KHDRBS1), 0.0037 in experiment [7] and 0.0681 in experiment [8]. In addition, the composite Z-score in [1] is 0.168 (inactive).
On to `CC(C)C(O)C1C=CC2C(=O)N(C)C(=O)C2N1N1CCCCC1` (stereo not given), for which the composite z-score with Albumin (Bos taurus) is 0.867; in [2] it was 0.143; in experiment [3] it was 0.0994; in [4], 0.773; in [5] it was 2.2; in [6] it was 0.111. For the same compound, the composite z-score in the experiment with Sam68 (KHDRBS1) was 0.832; in experiment [7], 0.117; in experiment [8], 0.657. Moreover, the composite Z-score in experiment [1] is 0.875 (inactive).
Regarding `O=C1OCC=C[C@H]2OC34C=CCN(c5ccc(Cl)cc5)C(=O)[C@H]3N(CCCO)C(=O)[C@@H]4[C@@H]12` (stereo not given in full), the composite z-score was -1.3 with Albumin (Bos taurus); -0.254 in [2]; -0.164 in [3]; 0.96 in [4]; 0.446 in [5]; -0.0727 in [6]. The values for the composite z-score (in the experiment with Sam68 (KHDRBS1); in experiment [7]; in experiment [8]) were -0.819, -1.6 and -0.927, respectively. Also, the composite Z-score in experiment [1] was -0.265 (inactive).
On to `C=C(COC)/C(=C/C[C@H](OC(C)=O)c1ccccc1OCCO)c1cnc2ccccc2c1`, for which the composite z-score with Albumin (Bos taurus) is 0.185; in experiment [2], -0.0044; in [3], -0.14; in experiment [4], 0.648; in experiment [5], 0.649; in experiment [6], -0.186. Besides, the composite z-score stood at 1.06 with Sam68 (KHDRBS1), 1 in experiment [7] and 0.49 in experiment [8]. In addition, the composite Z-score in experiment [1] was 0.115 (inactive).
Turning to `COC(=O)[C@@]1(Cc2ccc(F)cc2)[C@H]2c3cc(C(=O)N(C)C)n(CCCNc4ccc(C(F)(F)F)cc4Cl)c3C[C@H]2CN1C(=O)c1ccccc1`, the composite z-score with Albumin (Bos taurus) was 1.03; in [2], 0.568; in [3] it was 0.116; in [4], 0.778; in experiment [5], 2.87; in experiment [6], 0.12. Also, the values for the composite z-score (in the experiment on Sam68 (KHDRBS1); in [7]; in experiment [8]) were 1.3, -0.841 and 1.17, respectively. In experiment [1], the composite Z-score was -0.214 (inactive).
Take `CCOC(=O)C[C@H]1[C@H](OC(=O)c2ccc(C(=O)c3ccccc3)cc2)[C@@H](NC(=O)c2ccc3ccccc3n2)c2cc(OCCCO)ccc2N1C(=O)c1ccc2ccccc2n1`: the composite z-score was 0.802 with Albumin (Bos taurus); 0.16 in experiment [2]; -0.101 in experiment [3]; 0.245 in [4]; 0.847 in experiment [5]; 0.808 in [6]. In addition, the results for the composite z-score (in the experiment on Sam68 (KHDRBS1); in experiment [7]; in [8]) were 0.616, -0.0787 and 0.564, respectively. The composite Z-score in experiment [1] was 0.525 (inactive).
On to `COC(=O)[C@@]1(Cc2ccc(F)cc2)[C@H]2c3cc(C(=O)N(C)C)n(Cc4ccccn4)c3C[C@H]2CN1C(=O)c1ccccc1`, for which the composite z-score with Albumin (Bos taurus) was 0.979; in [2], 1.15; in experiment [3] it was -0.168; in experiment [4] it was 0.908; in [5], 2.46; in [6], 1.08. Further, the composite z-score was 1.19 with Sam68 (KHDRBS1), -0.552 in [7] and 0.481 in experiment [8]. Further, the composite Z-score in [1] is -0.91 (inactive).
With `COc1ccc([Si](C)(C)[C@H]2[C@H](CCO)O[C@@]3(C(=O)N(Cc4ccccc4)c4ccc(N5C(=O)COc6ccccc65)cc43)[C@@H]2C)cc1`, the composite z-score in the experiment with Albumin (Bos taurus) was 0.449; in [2] it was -0.0431; in [3] it was -0.0552; in [4], 0.443; in experiment [5], 0.69; in [6], 0.11. Further, the composite z-score is -0.101 with Sam68 (KHDRBS1), -0.516 in experiment [7] and 0.211 in [8]. In addition, the composite Z-score in experiment [1] is 0.412 (inactive).
In the case of `CN1C(=O)C2C=CC(C(O)c3ccccc3)N(NC(=O)OC(C)(C)C)C2C1=O` (stereo not given), the composite z-score is 0.959 with Albumin (Bos taurus); 0.245 in experiment [2]; -0.0722 in [3]; 0.722 in experiment [4]; 2.05 in experiment [5]; 0.23 in experiment [6]. The composite z-score in the experiment on Sam68 (KHDRBS1) was 1.01; in experiment [7], -0.33; in experiment [8], 0.442. The composite Z-score in experiment [1] was 0.0333 (inactive).
Turning to `OCCCc1cc[n+](Cc2cccc(OC(F)(F)F)c2)cc1`, the composite z-score was 0.589 in the experiment with Albumin (Bos taurus); 0.147 in experiment [2]; -0.101 in [3]; 0.842 in experiment [4]; 2.02 in experiment [5]; 0.348 in experiment [6]. In addition, the composite z-score in the experiment with Sam68 (KHDRBS1) is 1.28; in [7] it was 0.421; in experiment [8], 1.09. Further, the composite Z-score in [1] is 0.755 (inactive).
As to `CC(=O)N1Cc2ccccc2C[C@@]2(N=C(c3ccc(OCCCO)cc3)O[C@H]2c2ccccc2)C1=O`, the composite z-score in the experiment with Albumin (Bos taurus) was -0.0471; in experiment [2], 0.22; in [3] it was 0.139; in experiment [4], 0.709; in experiment [5], 3.18; in experiment [6], 1.24. In addition, the composite z-score with Sam68 (KHDRBS1) was found to be 1.3; in experiment [7] it was 0.611; in [8], 1.17. Besides, the composite Z-score in experiment [1] is 0.0748 (inactive).
Take `CC(c1ccccc1)C(O)C1C=CC2C(=O)N(Cc3ccccc3)C(=O)C2N1n1cnnc1` (stereo not given): the composite z-score with Albumin (Bos taurus) was 0.405; in experiment [2], 0.178; in [3], -0.046; in experiment [4], 0.415; in [5], 1.06; in experiment [6], -0.0771. The composite z-score in the experiment on Sam68 (KHDRBS1) is 0.669; in experiment [7] it was -0.226; in [8], 0.851. Also, the composite Z-score in experiment [1] is 0.171 (inactive).
With `NC(=O)[C@]1(Cc2ccccc2)N=C(c2ccc(OCCCO)cc2)O[C@@H]1c1ccccc1`, the composite z-score in the experiment with Albumin (Bos taurus) worked out at 0.532; in [2], 0.106; in experiment [3] it was 0.0959; in [4] it was 0.865; in experiment [5] it was 2.53; in experiment [6], 0.583. The figures for the composite z-score (in the experiment on Sam68 (KHDRBS1); in [7]; in experiment [8]) were 0.827, -0.0464 and 0.587, respectively. Besides, the composite Z-score in experiment [1] was 0.702 (inactive).
For the compound `O=[N+]([O-])c1ccc(C[n+]2ccc(CCCO)cc2)o1`, the composite z-score in the experiment with Albumin (Bos taurus) worked out at 0.766; in experiment [2] it was 0.277; in experiment [3], 0.0655; in experiment [4], 0.82; in [5], 1.82; in [6] it was 0.313. Besides, the composite z-score was 0.916 in the experiment on Sam68 (KHDRBS1), 0.793 in experiment [7] and 1.09 in [8]. Moreover, in [1], the composite Z-score is -0.138 (inactive).
On to `O=c1cccc(-c2cccc3ccccc23)o1`, for which the composite z-score with Albumin (Bos taurus) is 0.702; in [2], -0.0377; in experiment [3] it was 0.0135; in experiment [4], 0.475; in experiment [5], 0.458; in experiment [6], 0.871. The composite z-score with Sam68 (KHDRBS1) was 0.11; in experiment [7], -0.671; in [8], -0.511. For the same compound, the composite Z-score in experiment [1] is 0.276 (inactive).
As to `O=C1O[C@@H](c2ccccc2)[C@@H](c2ccccc2)N2[C@@H](c3ccc(O)cc3)[C@]3(C(=O)Nc4ccc(C#CCCO)cc43)[C@@H](C(=O)N3CCCCCCC3)[C@H]12`, the composite z-score with Albumin (Bos taurus) is -0.126; in experiment [2], 1.3; in experiment [3], 0.612; in experiment [4] it was 0.766; in experiment [5], 3.26; in [6] it was 0.991. Also, the composite z-score in the experiment on Sam68 (KHDRBS1) stood at 1.16; in experiment [7], 1.43; in experiment [8] it was 0.884. Also, in experiment [1], the composite Z-score is 5.37 (inactive).

For the origin of these results see PubChem BioAssay.
